Data from PubChem BioAssay (NCI).
Compounds without any hit were thinned out: in the full panel of roughly 79,000, 15% have a hit. Unmarked numbers belong to inactive results. Activity calls are given as the source filed them. Cut-off read from the data, not from the text of the source: active = growth inhibition above about 70%; inactive = the rest.

What was measured:
[1] = NCI Yeast Anticancer Drug Screen. Data for the rad50 strain (AID 155);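 note: 0% = growth of vehicle-only cultures of the same strain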; conditions: S. cerevisiae rad50 strain growth inhibition, hits give high values
Procedure, shortened: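 DNA repair mutant yeast, compound exposure, growth read-out; inhibition is taken relative to vehicle.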

[2] = NCI Yeast Anticancer Drug Screen. Data for the mec2-1 strain (AID 157); conditions: S. cerevisiae mec2-1 strain, hits give high values
Procedure, shortened: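 Growth inhibition is read against vehicle-treated controls after compound exposure of the mec2-1 yeast strain, which is defective in DNA damage repair or cell cycle control.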

[3] = NCI Yeast Anticancer Drug Screen. Data for the sgs1 mgt1 strain (AID 161);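 note: 0% = growth of cultures given vehicle only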; conditions: S. cerevisiae sgs1 mgt1 strain, hits give high values
Procedure, shortened: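 Yeast cells carrying a defined DNA-repair defect were exposed to test compounds. Growth inhibition was measured relative to vehicle-treated controls.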

[4] = NCI Yeast Anticancer Drug Screen. Data for the cln2 rad14 strain (AID 165);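 note: 0% = growth equal to vehicle treated cultures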; conditions: S. cerevisiae cln2 rad14 strain, hits give high values
Procedure, shortened: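 Growth inhibition, relative to vehicle-treated controls, is the read-out. The test organism is a yeast strain with defined genetic alterations, cln2 rad14.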

[5] = NCI Yeast Anticancer Drug Screen. Data for the bub3 strain (AID 167); conditions: S. cerevisiae bub3 mutant strain, hits give high values
Procedure, shortened: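 In this screen, a yeast mutant lacking normal mitotic checkpoint function is challenged with compound. Relative growth versus vehicle gives the inhibition value.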

[6] = NCI Yeast Anticancer Drug Screen. Data for the mlh1 rad18 strain (AID 175); conditions: S. cerevisiae mlh1 rad18 strain growth inhibition, hits give high values
Procedure, shortened: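 Cells of a genetically altered yeast strain, deficient in DNA damage repair, were treated with compound. Their growth was then compared with that of vehicle-treated cultures to give inhibition.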

[7] = at 5.0 µM (retest, dose inferred, filed as 0.5)
[8] = at 50.0 µM (retest, dose inferred, filed as 5.0)

Structure (SMILES) | growth inhibition [1, 7] | growth inhibition [1, 8] | growth inhibition ([1]; at 50.0 µM) | growth inhibition [2, 7] | growth inhibition [2, 8] | growth inhibition ([2]; at 50.0 µM) | growth inhibition [3, 7] | growth inhibition [3, 8] | growth inhibition ([3]; at 50.0 µM) | growth inhibition [4, 7] | growth inhibition [4, 8] | growth inhibition ([4]; at 50.0 µM) | growth inhibition [5, 7] | growth inhibition [5, 8] | growth inhibition ([5]; at 50.0 µM) | growth inhibition [6, 7] | growth inhibition [6, 8] | growth inhibition ([6]; at 50.0 µM)
CN(C)CCCC(=O)OCC[N+](C)(C)C | -2% | 4% | -39.2% | -4% | 6% | -8.5% | -4% | -2% | -11.2% | -14% | -3% | 64.3% | -1% | 5% | 14.2% | -4% | 5% | -12.5%
Brc1c2nc3ccccc3nc2n2ccc3ccccc3c12 | -37% | 59% | 47.8% | -11% | 86% (active) | 43% | -18% | 78% (active) | 54.5% | -14% | 83% (active) | 44.1% | -37% | 83% (active) | 21% | -38% | 69% | 59.5%
CCCCC(CC)COC(=O)c1cc2ccccc2oc1=O (configuration not stated) | 3% | 7% | 70.8% (active) | 1% | 13% | 61.8% | 3% | 21% | 68.5% | 5% | 4% | 49.5% | 11% | 35% | 79.6% (active) | 3% | 19% | 67.8%
Nc1ccc2ccccc2c1N=Nc1ccccc1 | 6% | 97% (active) | 98.3% (active) | 0% | 99% (active) | 99% (active) | 3% | 98% (active) | 99.1% (active) | -8% | 96% (active) | 96.6% (active) | 0% | 98% (active) | 98.5% (active) | 2% | 92% (active) | 97.6% (active)
O=[N+]([O-])C12CCCCC1([N+](=O)[O-])CCCC2 (configuration not stated) | -1% | 41% | 62.9% | -5% | 30% | 21.6% | -3% | 33% | 35.5% | -9% | 22% | 31.1% | -1% | 65% | 84.8% (active) | 0% | 28% | 37.8%
Cc1nc(Nc2ccc(Cl)cc2)sc1C(=O)NNc1ccc([N+](=O)[O-])cc1[N+](=O)[O-] | 24% | 24% | 88.8% (active) | 9% | 9% | 90.2% (active) | -6% | -6% | 90.5% (active) | 9% | 9% | 89.4% (active) | 10% | 10% | 92.8% (active) | 16% | 16% | 89.8% (active)
COc1ccc(C2=NN(c3ccccc3)C[N+](c3ccc(OC)cc3)=N2)cc1 | 22% | 72% (active) | 96.5% (active) | -7% | 51% | 97.5% (active) | 9% | 48% | 97.7% (active) | 10% | 96% (active) | 96.4% (active) | -10% | 99% (active) | 97.7% (active) | 6% | 84% (active) | 96.8% (active)
Cc1cc(S(=O)(=O)c2ccc(Cl)cc2)nc(S(=O)(=O)c2ccc(Cl)cc2)c1C#N | 45% | 78% (active) | 82.1% (active) | 43% | 91% (active) | 87.2% (active) | 99% (active) | 90% (active) | 85.2% (active) | 99% (active) | 91% (active) | 84.7% (active) | 99% (active) | 83% (active) | 80.4% (active) | 42% | 89% (active) | 80.2% (active)
Oc1ccccc1C(c1cc2c(cc1O)OCO2)N1CCOCC1 (configuration not stated) | -23% | 99% (active) | 87.3% (active) | -28% | 100% (active) | 88.7% (active) | -51% | 99% (active) | 89.8% (active) | -12% | 99% (active) | 91% (active) | -34% | 99% (active) | 91.3% (active) | 1% | 99% (active) | 91.9% (active)
COc1ccccc1CN1CCCN(Cc2ccccc2OC)C1c1ccccc1F | 2% | -2% | 55.9% | -9% | -11% | 43.5% | 4% | 8% | 62.6% | 1% | -1% | 36.6% | 0% | -5% | 78.8% (active) | 16% | 16% | 41%
CCc1cccc(C)c1NC(=O)C1=C(C)NC(C)=C(C(=O)Nc2c(C)cccc2CC)C1c1ccc2c(c1)OCO2 | 32% | 32% | 91.2% (active) | 27% | 27% | 89.3% (active) | 33% | 33% | 89.6% (active) | 20% | 20% | 84.2% (active) | 26% | 26% | 90% (active) | 37% | 37% | 87.2% (active)
O=[N+]([O-])c1cccc(S(=O)(=O)Cl)c1 | -1% | 10% | -15.3% | 2% | 3% | 14.9% | 1% | 6% | 14.2% | -3% | 0% | 43.9% | -2% | 4% | 59.5% | -1% | 2% | 33.5%
N#CS/C(C(Cl)=C(Cl)Cl)=C(/Cl)[N+](=O)[O-] | 99% (active) | 100% (active) | 88.8% (active) | 99% (active) | 100% (active) | 92% (active) | 99% (active) | 99% (active) | 85.9% (active) | 99% (active) | 99% (active) | 89.5% (active) | 99% (active) | 100% (active) | 90% (active) | 99% (active) | 99% (active) | 84% (active)
CCCN(CCC)CCNc1ccc(C)c2sc3ccccc3c(=O)c12 | 19% | 99% (active) | 99.7% (active) | 4% | 100% (active) | 99.7% (active) | 42% | 100% (active) | 99.5% (active) | 19% | 99% (active) | 99.5% (active) | 35% | 99% (active) | 99.4% (active) | 31% | 99% (active) | 99.5% (active)
CC(C)=CN(C)C (tested in a mixture with another compound) | -120% | 87% (active) | 93.5% (active) | -36% | 91% (active) | 96.7% (active) | -42% | 89% (active) | 91.7% (active) | -55% | 97% (active) | 98.4% (active) | -68% | 83% (active) | 91.2% (active) | -113% | 95% (active) | 95.8% (active)
O=C(CNc1cccc([N+](=O)[O-])c1)Nn1c(-c2ccccc2)nc2ccccc2c1=O | 2% | 30% | 55.5% | -3% | 17% | 18.4% | 3% | 21% | 62.7% | 12% | 35% | 38.6% | -18% | 9% | 54.6% | 7% | 41% | 76.7% (active)
COc1c2c3c(ccnc3c3ccccc13)C(=O)N2C | 29% | 84% (active) | 83% (active) | 15% | 72% (active) | 71.3% (active) | 19% | 75% (active) | 77.7% (active) | -3% | 52% | 61% | 0% | 72% (active) | 75.6% (active) | 17% | 76% (active) | 75% (active)
CCC1=C(c2ccc(OC(C)=O)cc2)Cc2cc(OC(C)=O)ccc21 | -14% | 64% | -4.5% | -13% | 67% | -9% | -3% | 72% (active) | 5.55% | -9% | 79% (active) | 4% | -3% | 83% (active) | 26% | -13% | 84% (active) | 4.55%
CCN(CC)CCC(=O)/C=C/c1ccc(Cl)c(Cl)c1 | 10% | 97% (active) | 90% (active) | 0% | 99% (active) | 93.1% (active) | 16% | 56% | 92% (active) | 14% | 97% (active) | 90.4% (active) | 10% | 98% (active) | 91.4% (active) | 37% | 98% (active) | 89.3% (active)
